{"source": "PubChem BioAssay AID2501", "about": "(Southern Research Specialized Biocontainment Screening …, 2010)", "note": "Hit rate of the full screen: of about 2,200 compounds, about 1,200 (55%) were called active. Cut-off not given; nearly all actives show IC50 up to about 92 µM. The set was probably picked from earlier hits. The list shows a part of the results.", "data": [{"assay": "counter assay for TAg ATPase ADP read-out – biochemical, ADP-Hunter, fluorescence, counter-screen (AID 2501);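 further: purified T antigen ATPase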", "details": "series mostly up to 100 µM", "values": [{"compound": "C/C(=N/NC(=O)c1cc(O)c(O)c(O)c1)c1ccc([N+](=O)[O-])cc1", "IC50": "inactive"}, {"compound": "Cc1ccc(C)n1Cc1ccc(C(=O)O)cc1", "IC50": "inactive"}, {"compound": "CCOC(=O)c1c(C)[nH]c(C(=O)OCC(=O)Nc2cc(Cl)ccc2OC)c1C", "IC50": "inactive"}, {"compound": "Oc1cnn(-c2ccccc2)c1", "IC50": "7.63 µM (active)"}, {"compound": "O=C(O)Cc1nn(Cc2ccc(Cl)cc2)c(=O)c2ccccc12", "IC50": "inactive"}, {"compound": "Fc1ccccc1CSc1nnnn1-c1ccc2c(c1)OCO2", "IC50": "inactive"}, {"compound": "Oc1ccc(-c2[nH]ncc2-c2cccc3cccnc23)c(O)c1", "IC50": "18.1 µM (active)"}, {"compound": "c1ccc(-c2csc(NNC3=NCCCCC3)n2)cc1", "IC50": "13.6 µM (active)"}, {"compound": "O=[N+]([O-])c1ccc(C2(O)CN(c3ccccc3)C3=[N+]2CCS3)cc1", "note": "(stereo not drawn)", "IC50": "inactive"}, {"compound": "CCn1c2ccccc2c2nnc(SCC(=O)N(C)C3CCS(=O)(=O)C3)nc21", "note": "(stereo not drawn)", "IC50": "inactive"}, {"compound": "CCOc1cc(/C=N/Nc2ncnc(Cl)c2N)ccc1O", "IC50": "3.29 µM (active)"}, {"compound": "CN(C)c1ccc(N/C=C/C(=O)c2ccccc2)cc1", "IC50": "3.25 µM (active)"}, {"compound": "Cc1cc(C)cc(-n2nnc(C(=O)NCc3ccccc3)c2N)c1", "IC50": "inactive"}, {"compound": "OC[C@H]1O[C@@H](Oc2cc(O)cc(/C=C/c3ccc(O)cc3)c2)[C@H](O)[C@@H](O)[C@@H]1O", "IC50": "7.7 µM (active)"}, {"compound": "CC(C)NC(=O)C1CCN(C2CCN(Cc3ccc4cccc(F)c4n3)CC2)CC1", "IC50": "inactive"}, {"compound": "N#Cc1nc(Cc2cccc3ccccc23)oc1NCCN1CCOCC1", "IC50": "inactive"}, {"compound": "Cc1sc2nc(CSc3ccc([N+](=O)[O-])cc3)[nH]c(=O)c2c1C", "IC50": "inactive"}, {"compound": "COc1cc([N+](=O)[O-])cc(/C=N/NC(=O)CC#N)c1O", "IC50": "inactive"}, {"compound": "CCOC1=C/C(=C/c2c(N)n3nc(-c4ccccc4)sc3nc2=O)C=CC1=O", "IC50": "11.2 µM (active)"}, {"compound": "CCOc1ccc(NC(=O)Cn2sc3nc(C)cc(C)c3c2=O)cc1", "IC50": "inactive"}, {"compound": "COc1cc(/C=C2\\SC(=S)N(NC(=O)c3cccnc3)C2=O)ccc1O", "IC50": "6.17 µM (active)"}, {"compound": "Cc1ccc(CN2CCN(Cc3cn[nH]c3-c3cccc(F)c3)CC2CCO)o1", "note": "(stereo not drawn)", "IC50": "inactive"}, {"compound": "O=C(C1=C[C@H](C2CCCCC2)C[C@H](OCCCCO)O1)N1CCN(Cc2ccc3c(c2)OCO3)CC1", "IC50": "inactive"}, {"compound": "COc1cc(/C=N/NC2=NCCCCC2)ccc1O", "IC50": "4.15 µM (active)"}, {"compound": "CCOc1c(Br)cc(CNc2ccc(N3CCOCC3)cc2)cc1OC", "IC50": "6.04 µM (active)"}, {"compound": "Cc1cc(C)n2nc(C(=O)N/N=C/c3ccc(O)cc3)nc2n1", "IC50": "2.32 µM (active)"}, {"compound": "C(=Nc1ccc(N2CCOCC2)cc1)c1c[nH]c2ccccc12", "IC50": "7.55 µM (active)"}, {"compound": "CC(C)CCNC(=O)CCCc1ccccc1", "IC50": "inactive"}, {"compound": "COc1cc(-c2nnc(SCc3cc(=O)oc4cc(O)c(O)cc34)o2)cc(OC)c1OC", "IC50": "11.6 µM (active)"}, {"compound": "O=C(c1ccco1)N1CCN(C(=O)N2CCCC2)CC1", "IC50": "inactive"}, {"compound": "Oc1ccc(/C=N/n2c(COc3ccccc3)n[nH]c2=S)cc1O", "IC50": "9.32 µM (active)"}, {"compound": "COc1cc(/C=N/NC(=O)C(C)n2nnc3ccccc32)ccc1O", "note": "(stereo not drawn)", "IC50": "3.07 µM (active)"}, {"compound": "O=C(Nc1nnc(COc2ccccc2)s1)C1CCN(S(=O)(=O)c2ccc(Cl)cc2)CC1", "IC50": "inactive"}, {"compound": "CC(C)c1ccc(S(=O)(=O)N2CCN(CCC(=O)Nc3ccc(N(C)C)cc3)CC2)cc1", "IC50": "12 µM (active)"}, {"compound": "CCOC(=O)C1CCN(c2ncnc3c2nnn3Cc2ccccc2Cl)CC1", "IC50": "inactive"}, {"compound": "Cc1ccc(-c2ccc(/C=C3\\C(=O)ON=C3c3ccccc3)o2)c([N+](=O)[O-])c1", "IC50": "inactive"}, {"compound": "CN(C)c1ccc(NC(=O)CN2CCN(CC(=O)Nc3ccc(F)cc3)CC2)cc1", "IC50": "9.6 µM (active)"}, {"compound": "COc1ccc(CC(=O)N/N=C(\\C)CC(=O)Nc2ccc(N(C)C)cc2)cc1OC", "IC50": "3.9 µM (active)"}, {"compound": "C=Cc1ccc2c(c1)OCCOCCOCCOCCOCCO2", "IC50": "inactive"}, {"compound": "CCCCC(=O)OCC(=O)c1[nH]c(C)c(C(=O)OCC)c1C", "IC50": "inactive"}, {"compound": "C=CCn1c(=S)[nH]c2scc(-c3ccco3)c2c1=O", "IC50": "26.9 µM (active)"}, {"compound": "Oc1cccc2cnccc12", "IC50": "5.53 µM (active)"}, {"compound": "Cc1cc(C)c2nc(-c3ccco3)cc(C(=O)O)c2c1", "IC50": "inactive"}, {"compound": "N#C/C(=C\\c1ccc(N2CCOCC2)o1)C(=O)Nc1ccc(O)cc1", "IC50": "1.66 µM (active)"}, {"compound": "CCOc1ccc(/C=C(\\C#N)C(=O)NC2CC2)c(OCC)c1", "IC50": "inactive"}, {"compound": "COc1ccc(Nc2ccc(OC)cc2)cc1", "IC50": "11.3 µM (active)"}, {"compound": "Cc1nc2ccc(NC(=O)c3cc([N+](=O)[O-])cc([N+](=O)[O-])c3Cl)cc2s1", "IC50": "inactive"}, {"compound": "O=C(NC(=S)Nc1ccc(O)cc1)c1ccccc1Cl", "IC50": "2.31 µM (active)"}, {"compound": "NC1=NC(=O)S/C1=C\\c1ccc(O)cc1", "IC50": "3.6 µM (active)"}, {"compound": "COc1cc(SC#N)ccc1N=Cc1c(C)[nH]n(-c2ccc(C)cc2C)c1=O", "IC50": "inactive"}, {"compound": "CC1=C(C#N)C(=O)NC(=O)/C1=C/c1ccc(-c2ccc(S(N)(=O)=O)cc2)o1", "IC50": "inactive"}, {"compound": "O=[N+]([O-])c1ccc(-[n+]2ccc3ccccc3c2)c([N+](=O)[O-])c1", "IC50": "inactive"}, {"compound": "C/C(CC(=O)Nc1ccc(N(C)C)cc1)=N\\NC(=O)c1cnccn1", "IC50": "3.36 µM (active)"}, {"compound": "Cc1ccc(C2=NOC(=O)/C2=C\\c2ccccc2)cc1", "IC50": "inactive"}, {"compound": "C/C(=N\\NC(=O)CSc1nc2ccccc2o1)c1ccc(O)cc1", "IC50": "6.4 µM (active)"}, {"compound": "CCOC(=O)C1(CCc2ccccc2)CCN(C(=O)CCc2cnn(C)c2)CC1", "IC50": "inactive"}, {"compound": "CCOC(=O)C1CCN(C(=O)COC(=O)CSc2ccc([N+](=O)[O-])cc2)CC1", "IC50": "inactive"}, {"compound": "CCN(CCNC(=O)C1CCCN(Cc2nc(-c3ccc(OC)cc3)oc2C)C1)c1ccccc1", "note": "(stereo not drawn)", "IC50": "inactive"}, {"compound": "Oc1cc(O)c2c(c1)OC(c1ccc(O)c(O)c1)C(O)C2", "note": "(stereo not drawn)", "IC50": "3.95 µM (active)"}, {"compound": "Oc1ccc2c(c1)C1CCCC1(N1CCOCC1)O2", "note": "(stereo not drawn)", "IC50": "inactive"}, {"compound": "CC1=C(C#N)c2nc(N)c(C#N)c(C)c2/C1=C\\c1ccc(-c2ccccc2C(=O)O)o1", "IC50": "inactive"}, {"compound": "CCN(CC)c1ccc(/C=N/O)cc1", "IC50": "4.69 µM (active)"}, {"compound": "O=C(C1CCCN(S(=O)(=O)c2cccc3nonc23)C1)N1CCN(c2ccccc2)CC1", "note": "(stereo not drawn)", "IC50": "inactive"}]}]}
